Results filed as inconclusive are left out. The source made the active and inactive calls. Calls come from the whole dose curve; as a rule, active = well fitted curve in the direction sought with a large enough effect; inconclusive = small, poorly fitted or top-dose-only effect, or another doubt; inactive = no such curve, though single readings can be large; an effect the other way counts as inactive or inconclusive.
Key:
[1] = Cell Viability - H-4-II-E (AID 543);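 note: cells exposed to compound for 40 hours; % is set by controls: 0 for no effect and ±100 for the full control effect; nearly all actives have a fitted effect of over 35% in size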
Outline: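 AC50 from Hill-modelled qHTS concentration-response curves. H-4-II-E rat hepatoma cells in complete medium, 40 hr exposure at 37 °C, viability by CellTiter-Glo ATP luminescence.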

[2] = Cell Viability - SH-SY5Y (AID 544); settings: SH-SY5Y neuroblastoma cell viability; viability change, negative = cytotoxic: at 92.2 µM (top of the series);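 note: cells exposed to compound for 40 hours; nearly all actives have a fitted effect of over 55% in size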
Outline: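 Quantitative HTS in SH-SY5Y neuroblastoma cells, 40 hr treatment at 37 °C, ATP content by luciferase luminescence; AC50 from Hill fits.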

[3] = Cell Viability - Renal Proximal Tubule (AID 545);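 note: cells exposed to compound for 40 hours; nearly all actives have a fitted effect of over 40% in size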
Outline: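 Rat kidney proximal tubule cells, freshly isolated; 1000 cells/well, 5 hr settle, compound 40 hr 37 °C. CellTiter-Glo 20 min RT, luminescence read. AC50 by standard Hill fit.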

[4] = Cell Viability - Mesenchymal (AID 546);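 note: cells exposed to compound for 40 hours before reading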
Outline: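 CellTiter-Glo luminescence (intracellular ATP, 20 min room temperature) after 40 hr compound exposure at 37 °C of 1000 glomerulus-derived human kidney mesenchymal cells/well; AC50 values obtained by fitting qHTS concentration-response data to the Hill equation.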

[5] = Cellular Toxicity (caspase-3) HepG2 (AID 654);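 note: cells exposed to compound for 16 hours before reading; 0% = DMSO alone and 100% = caspase signal from 100 µM tamoxifen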
Outline: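 Concentration-response AC50 values reflect caspase-3/7 induction in HepG2 cells after 16 hours of compound exposure, quantified by luminescence from liberated aminoluciferin and referenced to 100 uM tamoxifen as full stimulation.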

[6] = Cellular Toxicity (caspase-3) HUV-EC-C (AID 656)
Outline: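 Luminescent caspase-3/7 activation (aminoluciferin substrate cleavage) in HUV-EC-C cells after 16 hr compound exposure, 37°C. Signal normalized to DMSO basal and 100 uM tamoxifen as 100%; AC50 from concentration-response fitted with the Hill equation.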

[7] = Cellular Toxicity (caspase-3) SHSY5Y (AID 657);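 note: cells exposed to compound for 16 hours at 37 °C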
Outline: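 Luminescent caspase-3/7 readout (aminoluciferin release) in SH-SY5Y cells after 16 h compound exposure in complete medium. Activity scaled between DMSO basal and 10 uM staurosporine as 100%; concentration-response fitted to Hill equation for AC50.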

[8] = Cellular Toxicity (caspase-3) BJ (AID 658);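 note: 0% = DMSO basal and 100% = 10 µM staurosporine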
Outline: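 Caspase-Glo 3/7 luminescence, read 1 hr after reagent at room temperature, in normal BJ fibroblasts exposed 16 hours at 37 °C. AC50 values from Hill-equation concentration-response, scaled between DMSO basal and 10 uM staurosporine as 100%.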

[9] = Cellular Toxicity (caspase-3) MRC-5 (AID 659);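 note: 0% = DMSO basal and 100% = 10 µM staurosporine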
Outline: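 Luminescent Caspase-Glo 3/7 read-out (1 h, room temperature) after a 16 h, 37 °C compound exposure of MRC-5 lung fibroblasts at 1500 cells/well. Concentration-response AC50 from Hill equation; 0% DMSO, 100% 10 uM staurosporine.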

[10] = Cellular Toxicity (caspase-3) Jurkat (AID 655); settings: Jurkat caspase-3 activation, luminescence; caspase-3 activation: at 92.2 µM (top of the series), DMSO = 0%, tamoxifen = 100%;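 note: cells exposed to compound for 16 h at 37 °C before reading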
Outline: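 Luminescent caspase-3/7 readout (aminoluciferin substrate cleavage) in human T-cell leukemia Jurkat cells after 16 hr compound exposure. Concentration-response normalized to DMSO and 100 uM tamoxifen; AC50 by standard Hill equation.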

c1ccc2c(c1)ccc1ncccc12
inactive: Potency [1] | Potency [2] | Potency [3] | Potency [4] | Potency [5] | outcome [6] | outcome [7] | outcome [8] | outcome [9]

O=C(O)c1ccccc1Cl
inactive: Potency [1] | Potency [2] | Potency [3] | Potency [4] | Potency [5] | caspase-3 activation [10] -0.163% | outcome [6] | outcome [7] | outcome [8] | outcome [9]

CCCC(Cl)CCCC(Cl)CCC(Cl)CCC(Cl)CCC(Cl)CCCC(Cl)CCC (stereo not given)
inactive: Potency [1] | Potency [2] | Potency [3] | Potency [4] | Potency [5] | outcome [6] | outcome [7] | outcome [8] | outcome [9]

CCCCC(CC)C(=O)O (stereo not given)
inactive: Potency [1] | Potency [2] | Potency [3] | Potency [4] | Potency [5] | caspase-3 activation [10] 1.13% | outcome [6] | outcome [7] | outcome [8] | outcome [9]

CCN(C(=O)N(CC)c1ccccc1)c1ccccc1
inactive: Potency [1] | Potency [2] | Potency [3] | Potency [4] | Potency [5] | outcome [6] | outcome [7] | outcome [8] | outcome [9]

Cc1cccc(C)c1
inactive: Potency [1] | Potency [2] | Potency [3] | Potency [4] | Potency [5] | caspase-3 activation [10] -2.27% | outcome [6] | outcome [7] | outcome [8] | outcome [9]

BrC/C=C/CBr
inactive: Potency [1] | Potency [2] | Potency [3] | Potency [4] | Potency [5] | outcome [6] | outcome [7] | outcome [8] | outcome [9]

O=C(Cl)c1c(Cl)cccc1Cl
inactive: Potency [1] | Potency [2] | Potency [3] | Potency [4] | Potency [5] | outcome [6] | outcome [7] | outcome [8] | outcome [9]

O=C(O)c1c(Cl)cccc1Cl
inactive: Potency [1] | Potency [2] | Potency [3] | Potency [4] | Potency [5] | caspase-3 activation [10] 0.737% | outcome [6] | outcome [7] | outcome [8] | outcome [9]

Nc1cccc([N+](=O)[O-])c1
inactive: Potency [1] | Potency [2] | Potency [3] | Potency [4] | Potency [5] | caspase-3 activation [10] 0.664% | outcome [6] | outcome [7] | outcome [8] | outcome [9]

CC(=C/C=C/C(C)=C/C=C/C=C(C)/C=C/C=C(C)/C=C/C(=O)O)/C=C/C(=O)O
inactive: Potency [1] | Potency [2] | Potency [3] | Potency [4] | Potency [5] | caspase-3 activation [10] -0.472% | outcome [6] | outcome [8] | outcome [9]

Nc1cc(S(=O)(=O)O)ccc1O
inactive: Potency [1] | Potency [2] | Potency [3] | Potency [4] | Potency [5] | caspase-3 activation [10] -0.212% | outcome [6] | outcome [8] | outcome [9]

S=C([S-])NCCNC(=S)[S-].[Zn+2]
inactive: Potency [1] | Potency [2] | Potency [3] | Potency [4] | caspase-3 activation [10] 5.46% | outcome [6] | outcome [7] | outcome [8] | outcome [9]

CCC(C)(C)C
inactive: Potency [1] | Potency [2] | Potency [3] | Potency [4] | caspase-3 activation [10] -0.787% | outcome [6] | outcome [7] | outcome [8] | outcome [9]

FB(F)F
inactive: Potency [1] | Potency [2] | Potency [3] | Potency [4] | Potency [5] | outcome [6] | outcome [7] | outcome [8] | outcome [9]

Source: PubChem BioAssay (NCATS)
